Measured values published in PubChem BioAssay (NCI).
Values joined by “and” are separate entries in the source; they are usually repeats but may differ in a detail not shown here. Equal entries are not always repeated. About 83,000 compounds went through this panel and 20% of them were active in at least one assay; those are over-represented in the sample as a whole.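 Results are percent growth after 48 hours of single-concentration exposure. 100 means growth as in untreated cells, lower positive values show inhibition; negative values down to -100 show cell death.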 Values without a mark were called inactive. Active and inactive are the calls of the source. How the source made its calls: active means growth percent below 10; inactive means the rest.

Test system: MDA-MB-468 breast
Assay: NCI-60 one-dose screen, 48 h (100 = growth as untreated, 0 = no growth, -100 = all killed)
Conditions: 10 µM unless noted

Question: Which growth does the source give for `CCN(CC)CCOc1ccc(/C(=C(\C)c2ccc(Cl)cc2)c2ccc(Cl)cc2)cc1` here?
Answer: The growth was 70.6%.

Question: Which growth does the source give for `Oc1ccccc1-c1nnc(Cn2c(Cc3cccc4ccccc34)nc3ccccc32)o1` here?
Answer: Its growth is 105%.

Question: For `O=C(Nc1ncc(Cc2ccc(Cl)c(C(F)(F)F)c2)s1)c1ccc2nnsc2c1`, which growth is on record?
Answer: Its growth is 26.3%.

Question: For `CCCCCCNC(=O)c1cc(NCc2cc(O)ccc2O)ccc1O`, which growth is on record?
Answer: Its growth is 65.6%.

Question: Which growth does the source give for `COC(=O)c1c2c(c(C)[n+]([O-])c1C)C(=O)C(NCc1ccc(F)c(Cl)c1)=CC2=O` here?
Answer: The growth was -18% (active).

Question: How did the growth turn out when `O=C(Nc1cccc(-c2nc3ccccc3[nH]2)c1)c1cccc(NC(=O)c2ccco2)c1` was run?
Answer: The growth was 70.8%.

Question: With `Cn1cc(-c2csc(-c3cn(CCNC(=O)OC(C)(C)C)c4ccc(F)cc34)n2)c2cccnc21` as the molecule, how does the growth read?
Answer: Its growth is 19.5%.

Question: How did the growth turn out when `c1ccc(Cn2nc3c(c2-c2ccccc2)-c2oncc2CC3)cc1` was run?
Answer: Its growth is 101%.

Question: With `CSc1nc2c(c(=O)[nH]1)C(c1ccc(Cl)cc1)C1=C(N2)/C(=C/c2ccc(Cl)cc2)CNC1` (stereo unspecified) as the molecule, how does the growth read?
Answer: The growth was 48.4%.

Question: Which growth does the source give for `Cc1ccc(C)c(NC(=O)c2sc3c(=O)[nH]cnc3c2C)c1` here?
Answer: Its growth is 67.2%.

Question: Which growth does the source give for `CN(C)CCCC1(c2ccc(F)cc2)OCc2cc(-c3cccc4[nH]ccc34)ccc21` (stereo unspecified) here?
Answer: Its growth is -34.5% (active).

Question: How did the growth turn out when `COc1cccc(CCNc2ncnc3c2ncn3Cc2nnc3c4ccccc4c(Cl)nn23)c1` was run?
Answer: Its growth is 57.4%.

Question: For `COc1ccc(-c2cc(-c3ccc(Nc4nc(Nc5ccccc5)nc(Nc5ccc(Cl)cc5)n4)cc3)nc(N)c2C#N)cc1`, which growth is on record?
Answer: The growth was -31.1% (active).

Question: For `Cc1cccc(CC(=O)c2ccccc2)n1`, which growth is on record?
Answer: The growth was 92.8%.

Question: `N#Cc1cccc(CN2CCC3=C(C2)C(=O)N(Cc2ccc(Cl)cc2)C2=NCCCN23)c1` was tested. Which growth did it give?
Answer: The growth was -16.1% (active).

Question: For `O=c1[nH]c(=O)n(Cc2ccc(F)cc2)cc1F`, which growth is on record?
Answer: Its growth is 102% [50 µM].

Question: With `Cc1cc(N(CCCNc2ccnc3cc(Cl)ccc23)Cc2ccc3c(c2)OCO3)nc(N2CCOCC2)n1` as the molecule, how does the growth read?
Answer: The growth was -14.4% (active).

Question: Which growth does the source give for `CCN(C(=O)c1cc2ncccc2[nH]1)[C@H]1CCC[C@@H](NCc2cccc(F)c2)C1` here?
Answer: The growth was 107%.

Question: Which growth does the source give for `CC(=Nc1ccccc1)C1=C(O)C(Cc2ccccc2)NC1=O` (stereo unspecified) here?
Answer: The growth was 15.4%.

Question: For `CCCc1n(Cc2ccc3ccccc3c2)c2ccccc2[n+]1Cc1ccc2ccccc2c1`, which growth is on record?
Answer: The growth was -44.7% (active).

Question: With `O=C1/C(=C/c2ccc([N+](=O)[O-])cc2)COc2ccc(O)c(O)c21` as the molecule, how does the growth read?
Answer: The growth was -90.9% (active).

Question: Which growth does the source give for `C#CC[C@@H]1C[C@]2(C)[C@H]3CC=C4[C@H]5[C@@H](C)[C@H](C)CC[C@]5(C(=O)NCCCN5CCN(CCCN)CC5)CC[C@@]4(C)[C@]3(C)CC[C@H]2C(C)(C)[C@H]1OC(C)=O` here?
Answer: The growth was -72.9% (active).

Question: `O=C1[C@H]2Cc3c([nH]c4ccccc34)[C@H](c3ccc(Cl)cc3)N2C(=O)CN1C1CCN(Cc2c(Cl)cccc2Cl)CC1` was tested. Which growth did it give?
Answer: Its growth is 57.5%.

Question: `O=C(/C(=C(\C(=O)c1ccccc1)c1ccccc1)c1ccccc1)c1ccccc1` was tested. Which growth did it give?
Answer: Its growth is 47.9%.

Question: `COc1ccc(CN2C(=O)/C(=C\c3cc(OC)c(OC)c(OC)c3)c3ccccc32)cc1` was tested. Which growth did it give?
Answer: Its growth is 5.64% (active).

Question: How did the growth turn out when `Cc1cccc(C)c1N1C(c2ccccc2)=NNC12C=CC(=O)c1c(O)cccc12` (stereo unspecified) was run?
Answer: Its growth is 85.1%.

Question: How did the growth turn out when `O=C(Nc1ccccc1)OCC(CN1CCCCC1)OC(=O)Nc1ccccc1` (stereo unspecified) was run?
Answer: Its growth is 59% and 94.1%.

Question: With `CCOC(=O)C#Cc1c(C(=O)OCC)nnn1[C@@H]1O[C@H](CO)[C@H]2OC3(CCCCC3)O[C@H]21` as the molecule, how does the growth read?
Answer: The growth was -19.7% (active).

Question: How did the growth turn out when `O=C(N/N=C/c1ccc2c(c1)OCO2)c1ccncc1` was run?
Answer: Its growth is 116% and 124%.

Question: How did the growth turn out when `COC(=O)c1ccc(NC(=O)Nc2ccc(C(=O)OC)cc2)cc1` was run?
Answer: Its growth is 97.9%.

Question: `CCc1ccccc1C(=O)N(CC)CC` was tested. Which growth did it give?
Answer: The growth was 116%.

Question: How did the growth turn out when `O=C1C=CC(=O)N1c1ccccn1` was run?
Answer: The growth was 114%.

Question: `C=C(C)[C@@H]1CCC=C2CC[C@]3(C)[C@H](CC[C@@H]4[C@@]5(C)CCCNC(C)(C)[C@@H]5CC[C@]43C)[C@H]21` was tested. Which growth did it give?
Answer: Its growth is -31.5% (active).

Question: How did the growth turn out when `CC(C)NC(=O)N/C=C(\C#N)C(N)=O` was run?
Answer: Its growth is 93.6%.

Question: How did the growth turn out when `N#C/C(=C\c1ccc([N+](=O)[O-])s1)c1nc2cc(Br)ccc2s1` was run?
Answer: The growth was 32.4%.

Question: For `CN1C(=O)c2cc(Cl)nc3c(NC(=O)c4cccc(Cl)c4)c(Cl)c(NC(=O)c4cccc(Cl)c4)c1c23`, which growth is on record?
Answer: Its growth is -19.6% (active).
